Most compounds without a hit are left out; they make up all but 9% or so of the library.
BAZ2B block = blocks human BAZ2B | Q9UIF8 | AlphaScreen BAZ2B-H3K14Ac peptide displacement | Potency, µM (series often up to 114 µM), for inactives: at the highest dose activity change, negative = inhibition, most hits filed as inhibitors | actives 4.4% (n = 360,000) | AID 504333; note: % is set by controls: 0 for no effect and ±100 for the full control effect; nearly all actives have a fitted effect of over 60% in size
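In this displacement format the biotinylated H3(5-23) peptide acetylated at Lys14 serves as ligand at 50 nM, with BAZ2B at 50 nM in PBS pH 7.4 containing 0.01% Tween-20. Donor and acceptor beads are 10 ug/mL final.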
PLK1 PBD inh = inhibitors of human PLK1 polo-box domain binding. Plk1 PBD binding of FITC phosphopeptide, fluorescence polarization. Potency, µM, for inactives: max response, negative = inhibition, most hits filed as inhibitors. actives 2.8% (n = 360,000); note: series mostly up to about 57 µM; % is set by controls: 0 for no effect and ±100 for the full control effect; nearly all actives have a fitted effect of over 65% in size
HP1b chromo inh = HP1-beta chromodomain-methylated histone interaction inhibition; P83916; AlphaScreen HP1-beta / biotin-H3K9me3 peptide binding; Potency, µM (doses to about 114 µM), without a hit: at the highest dose activity change, negative = inhibition, usual class: inhibitors; actives 0.56% (n = 390,000); AID 540317; note: nearly all actives have a fitted effect of over 70% in size
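HP1-beta protein (50 nM final) preincubated 30 min at room temperature with biotinylated H3(1-18)K9me3 peptide (50 nM) in PBS pH 7.4, 0.01% Tween-20, then compound added for 30 min. AlphaScreen streptavidin donor/nickel chelate acceptor beads (10 ug/mL final), 30 min dark, luminescence read.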
JMJD2A Tudor = JMJD2A Tudor domain (human) inhibition | O75164 | AlphaScreen JMJD2A-Tudor / H3K4me3 peptide binding | Potency, µM (top dose mostly 114 µM), inactives show top-dose activity change, negative = inhibition, hits mostly inhibitors | actives 4.4% (n = 390,000) | AID 504339; note: % is set by controls: 0 for no effect and ±100 for the full control effect; nearly all actives have a fitted effect of over 50% in size
12-LOX inh = inhibitors of human 12S-lipoxygenase ALOX12 | purified 12hLO, xylenol orange hydroperoxide absorbance | Potency, µM (top dose mostly 108 µM), without a hit: at the top dose activity change, negative = inhibition, actives largely listed as inhibitors | actives 1.1% (n = 580,000) | AID 1671190; note: % is set by controls: 0 for no effect and ±100 for the full control effect
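Hydroperoxide product was detected by ferrous iron/xylenol orange as the 573 to 405 nm absorbance ratio. Arachidonic acid at 40 uM (final) was turned over for 30 min at room temperature by 150 nM human 12hLO, pH 7.0 Hepes buffer, after 15 min compound preincubation.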
G9a inh = G9a (human) methyltransferase inhibition; actives 8.8% (n = 350,000); G9a H3K9 monomethylation, AlphaScreen, 2 h; AID 504332; Potency, µM (doses to about 102 µM), inactives show at the highest dose activity, negative = inhibition, hits mostly inhibitors; Q96KQ7; note: % is set by controls: 0 for no effect and ±100 for the full control effect; nearly all actives have a fitted effect of over 75% in size
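Enzyme 20 nM + cpd, 15 min RT; add b-H3K9 pep 500 nM / SAM 20 uM; 2 h RT; anti-H3K9me1 Ab 0.5 ug/mL + SA donor / anti-rabbit acceptor beads 20 ug/mL each, 10 min; AlphaScreen read.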
Numbers without * were called inactive; ? = inconclusive; . = no result given; [ ] = remark or other dose. Calls come from the whole dose curve; as a rule, active = well fitted curve in the direction sought with a large enough effect; inconclusive = small, poorly fitted or top-dose-only effect, or another doubt; inactive = no such curve, though single readings can be large; an effect the other way counts as inactive or inconclusive. Potency is the fitted concentration of half-maximal effect.

SMILES	BAZ2B block	PLK1 PBD inh	HP1b chromo inh	JMJD2A Tudor	12-LOX inh	G9a inh
Cc1ccc(S(=O)(=O)CCC(=O)NCCN2C(=O)S/C(=C\c3ccccc3)C2=O)cc1	11%	-8%	27%	-11%	6%	9%
COc1cccc(N=Nc2c(C)[nH]n(-c3ccccc3)c2=O)c1	6.3µM*	-2%	?	?	-6%	7.9µM*
Cn1cc(Br)c(C(=O)n2cc(Br)cn2)n1	-19%	17µM*	-12%	?	?	6%
CC(C)(C)NC(=O)CSc1nc(Cc2ccccc2)nc2ccccc12	7%	-13%	36%	-10%	1%	3%
Cc1c(N=NC2=C(O)CC(C)(C)CC2=O)c(=O)n(-c2ccccc2)n1C	35µM*	-15%	?	50µM*	-30%	-12%[12.7 µM]
COCC(=O)N(C)C[C@H]1Oc2ncc(Br)cc2C(=O)N([C@@H](C)CO)C[C@H]1C	.	0%	.	.	?	.
CCOC(=O)c1c(-c2ccc(OC)cc2)csc1NC(=O)C1CCCO1 (stereo not given)	4%	9.5µM*	-11%	-6%	?	13µM*
Cc1c(C(=O)OCC(=O)NC2CCCCC2)oc2ccccc12	8%	2%	15%	-13%	1%	-9%[59 µM]
CC(C)N1C(=O)S/C(=C\c2ccc(-c3ccc(Cl)c(C(=O)O)c3)o2)C1=O	-34%	?	-11%	79µM*	?	40µM*
Cc1ccc(N/C=C(\C#N)c2ccc(OCCCF)cc2)cc1	?	1%	6%	-16%	-8%	45µM*
Cc1c(F)cc(C(N)=O)cc1NS(=O)(=O)c1cccc(Cl)c1C	.	.	.	.	7%	.
Cc1nc(NC(=O)c2ccccc2)sc1-c1csc(Nc2ccc(F)cc2)n1	?	.	.	.	.	32µM*
O=C(c1ccccc1)N1CCC(Cc2nc(-c3ccncc3)n[nH]2)CC1	.	.	.	.	23%	.
CCOc1cc(N2CCOCC2)c(OCC)cc1NC(=O)c1cccc(N(C)C)c1	40µM*	4%	?	?	-3%	45µM*
Nc1nc(SCC(=O)C23CC4CC(CC(C4)C2)C3)n[nH]1	1%	?	31%	-17%	113%	35µM*
O=C(NC(=S)NC1CCCCCC1)c1cncc(Br)c1	-9%	-7%	-8%	?	32µM*	-5%[59 µM]
C=CCn1c(O)c(N=NC(=S)Nc2cccc(C)c2)c2ccccc21	3.2µM*	-5%	?	8.9µM*	-24%	14µM*
Cc1oc(-c2cccs2)nc1CSc1nnc(C2CC2)n1C1CC1	.	.	.	.	3%	.
COc1ccc(C(=O)COC(=O)c2ccccn2)cc1OC	?	-3%	24%	-25%	5%	?
CCCSC1=N/C(=C\c2ccc([N+](=O)[O-])o2)C(=O)S1	13µM*	7.5µM*	35µM*	11µM*	40µM*	?
CC(=O)NC(c1ccc(Cl)cc1)c1ccc2cccnc2c1O (stereo not given)	.	-13%	38%	?	-22%	.
CCNC(=O)/N=C1/NC(=O)C(C(C)C)O1 (stereo not given)	-29%	-1%	0%	7.9µM*	?	?
O=C(/C=C/c1ccccc1Br)c1ccc(O)c(CCCl)c1	.	.	.	.	13µM*	.
Cc1ccc(C(=O)N2C[C@@H](F)C[C@H]2C(=O)N2CCCCC2)cc1	.	.	.	.	-7%	.
COc1ccc(C(=O)C(OC(=O)CNC(=O)c2ccco2)c2ccccc2)cc1 (stereo not given)	-38%[57.1 µM]	-4%	8%	-16%	?	50µM*
SMILES	BAZ2B block	PLK1 PBD inh	HP1b chromo inh	JMJD2A Tudor	12-LOX inh	G9a inh
O=C(c1cccnc1)N1CCN(C(=O)c2nnn3c2COC(c2ccc(Cl)cc2)C3)CC1 (stereo not given)	.	.	.	.	37%	.
Cc1occc1C(=O)N1CCN(c2ccc(Cl)cc2)CC1	-22%	9%	6%	-27%	-12%	-9%
CCc1ccc(OCC(=O)N/N=C\c2ccco2)c([N+](=O)[O-])c1	45µM*	?	?	?	-9%	-12%[59 µM]
Cc1ccc(Cl)cc1N1CCN(CC(O)COCc2ccco2)CC1 (stereo not given)	50µM*	6%	?	7.1µM*	10µM*	11µM*
[O-]/[N+](=C\c1ccc(F)cc1)c1ccccc1	3%	-9%	4%	-1%	?	7.9µM*
CC(=O)Nc1ccc(SC[C@H](CC(C)C)N2CCN(CC(C)C)CCC2=O)cc1	-10%	27µM*	35%	-22%	-2%	?
NS(=O)(=O)c1ccc(NC(=S)NCc2ccc(Cl)cc2)cc1	-26%	11µM*	?	-23%	?	8.9µM*
C=CCn1c(SCC(=O)c2ccc(O)c(O)c2)nnc1-c1cccc(C)c1	50µM*	-4%	-8%	?	8.9µM*	?
Cc1ccc2nc(-c3ccccc3)cn2c1	-8%	-2%	-4%	-24%	?	20%[12.7 µM]
CC(O)(c1ccc(F)c(F)c1)c1nc(-c2csc3ccccc23)cs1 (stereo not given)	.	-1%	.	.	45µM*	.
CCCCC(=O)Nc1cc2nn(-c3ccc(OCC)cc3)nc2cc1C	0%	.	26%	7%	10%	-2%[59 µM]
CCN1C(=O)N(CC(N)=O)C(=O)C12CCN(Cc1cccc(Oc3ccccc3)c1)CC2	.	.	.	.	3%	.
CC1CCN(C(=O)CSc2nnc(NC(=O)Nc3ccccc3)s2)CC1	-3%	.	55%	-22%	?	13µM*
Cc1cc(C)c(NC(=O)CN(C)CC(=O)Nc2cccc(S(=O)(=O)N(C)c3ccccc3)c2)c(C)c1	.	-13%	?	7.1µM*	?	.
O=C(CCCCCN1C(=O)c2ccccc2C1=O)Nc1nccs1	14%	-4%	47%	-11%	-1%	3%
CCc1noc(-c2ccn3c(CNC(=O)c4ccc(F)cc4)nnc3c2)n1	.	.	.	.	11%	.
NNc1ccc([N+](=O)[O-])c2[nH][nH]c(=O)c12	.	24µM*	.	.	?	.
CCOC(=O)N1CCc2c(sc(NC(=O)CCS(=O)(=O)c3ccccc3)c2C(N)=O)C1	-15%	0%	17%	-19%	0%	-8%
COc1ccc(NC(=S)Nc2ccc(OC(F)F)cc2)cn1	-12%	-18%	23%	-10%	?	?
CC1(C)CC(=O)C(Sc2nnc(-c3ccc(O)cc3)n2CC2CCCO2)C(=O)C1 (stereo not given)	?	-7%	42%	-21%	?	28µM*
